In the library only some 2.6% were active in any assay of this set; here they are far more common.
pPAFAH FP inh: pPAFAH (human) enzyme inhibition; inhibition, % at 3.39 µM; Q13093; recombinant pPAFAH, FP-rhodamine probe fluorescence polarization; 330,000 compounds, 1.5% hits; AID 463082;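 active = inhibition above the mean inhibition across the screen plus 3 SD, cut at about 25% in these data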;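 also: inhibitors block binding of the rhodamine activity-based probe so polarization drops; 0% = enzyme with DMSO and 100% = wells lacking pPAFAH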
Target sequence (Q13093 whole entry, looked up): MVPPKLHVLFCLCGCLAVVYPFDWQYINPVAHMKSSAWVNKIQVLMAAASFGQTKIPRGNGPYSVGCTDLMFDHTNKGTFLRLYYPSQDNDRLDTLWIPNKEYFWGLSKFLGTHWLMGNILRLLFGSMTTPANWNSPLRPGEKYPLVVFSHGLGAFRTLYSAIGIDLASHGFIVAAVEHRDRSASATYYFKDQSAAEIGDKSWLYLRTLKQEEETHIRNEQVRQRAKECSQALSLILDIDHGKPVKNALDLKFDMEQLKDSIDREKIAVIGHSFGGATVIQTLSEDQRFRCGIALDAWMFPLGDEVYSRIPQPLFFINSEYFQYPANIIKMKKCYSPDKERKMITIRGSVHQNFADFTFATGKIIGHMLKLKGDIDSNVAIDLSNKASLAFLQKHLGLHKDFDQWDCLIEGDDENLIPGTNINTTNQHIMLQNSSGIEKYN
PKA-R1A activ: activators of PKA-R1A complex. P00514+P68181. PKA-R1A dissociation, Cy5-IP20 fluorescence polarization; scaled: DMSO 0%, 113 µM cGMP 100%. activation, % at 11.4 µM. 340,000 compounds, 0.083% hits;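 active = percent activation above the mean of all tested compounds plus 3 SD, cut at about 19% in these data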;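 also: higher means more PKAc released from R1A so a rise in polarization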
PAFAH2 inh: PAFAH2 (human) inhibition | inhibition, % at 3.39 µM | Q99487 | AID 492956 | 340,000 compounds, 0.99% hits | recombinant PAFAH2, FP-rhodamine activity probe, fluorescence polarization;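 active = inhibition above the mean over all tested compounds plus 3 SD, cut at about 30% in these data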;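 also: inhibitors block probe labeling of enzyme so polarization drops; 0% = enzyme with DMSO and 100% = wells lacking PAFAH2 protein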
PKA-R2B act: PKA-R2B complex activation; P22694+P31323; PKA-R2B holoenzyme dissociation, Cy5-IP20 fluorescence polarization; R2B truncated from residue 108, S112A mutant; 0% DMSO only, 100% 113 µM cGMP; activation, % at 11.4 µM; 340,000 compounds, 0.079% hits; AID 504700;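 active = activation above a cutoff set at the mean over all compounds plus 3 SD, cut at about 18% in these data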;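 also: higher means more holoenzyme dissociation and a rise in polarization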
PAFAH1B3 FP inh: blocks human PAF acetylhydrolase 1B catalytic subunit 3; Q15102; recombinant PAFAH1B3, FP-rhodamine probe, fluorescence polarization; inhibition, % at 3.39 µM; 340,000 compounds, 0.28% hits; AID 492972;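 active = inhibition above the screen-wide average of all tested compounds plus 3 SD, cut at about 25% in these data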;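 also: 0% = enzyme with DMSO only and 100% = wells lacking PAFAH1B3 protein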
PAFAH1B2 inh: PAFAH1B2 (human) inhibition | recombinant PAFAH1B2, FP-rhodamine activity probe, fluorescence polarization | inhibition, % at 3.39 µM | 340,000 compounds, 1.2% hits | AID 492953;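 active = inhibition above the mean of all tested compounds plus 3 SD, cut at about 24% in these data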;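 also: 0% = enzyme with DMSO and 100% = wells lacking PAFAH1B2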
pPAFAH confirm: pPAFAH (human) inhibition, confirmed. inhibition, % at 3.39 µM. shares compounds with pPAFAH FP inh. 2,300 compounds, 72% hits. recombinant pPAFAH, FP-Rh probe fluorescence polarization;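 active = mean inhibition of the triplicate above the hit cutoff set for the earlier primary screen, cut at about 25% in these data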;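 also: 0% = enzyme with DMSO and 100% = wells lacking pPAFAH enzyme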
Starred values were filed as active, the others as inactive; x = no result shown.

SMILES	pPAFAH FP inh	PKA-R1A activ	PAFAH2 inh	PKA-R2B act	PAFAH1B3 FP inh	PAFAH1B2 inh	pPAFAH confirm
O=C(O)CCN1C(=O)/C(=C\c2cccc(OCC(=O)Nc3ccc(Cl)cc3)c2)SC1=S	24	-28	5	-10	0	8	x
Cn1cc(C(=O)c2cccc(Cl)c2Cl)cc1C(=O)O	4	-9	4	-4	2	1	x
COc1ccc(-c2cc3c(=O)n(CC(=O)N4CCN(C)CC4)ncn3n2)cc1	1	-17	-4	-15	6	6	x
CC(C)N(C(=O)[C@H]1C[C@H](CC(=O)NCC23CC4CC(CC(C4)C2)C3)C(=O)N2CCc3c([nH]c4cc(CCC(=O)N(C)C)ccc34)[C@]12C)C(C)C	45*	1	-3	-1	5	5	33*
O=C(c1ccccc1Cl)N1CCN(S(=O)(=O)N2CCCCC2)CC1	2	-6	-5	-12	7	4	x
CCCCNC(=O)c1ccc2nc(-c3ccco3)c(-c3ccco3)nc2c1	61*	3	29	-7	20	17	23
CCc1nc(-c2ccccc2)cc(=O)[nH]1	40*	-7	4	-4	10	-1	4
Cc1ccnc(NCc2ccccc2O)c1	41*	-1	4	1	7	1	1
Cc1cc(C)nc(N/N=C/C2=C(N3CCOCC3)C(=C\c3ccc(Cl)cc3)/CC2)n1	62*	-6	11	1	8	5	98*
Cc1coc2c1C(=O)C(=O)c1c-2ccc2c1CCCC2(C)C	56*	0	76*	8	7	27*	70*
Cc1cc(/C=N/Nc2ccc([N+](=O)[O-])cn2)c(C)n1-c1ccc(C(=O)O)cc1	54*	6	8	8	11	-1	18
Cc1cc(C)c(Nc2cc(S(=O)(=O)O)c(N)c3c2C(=O)c2ccccc2C3=O)c(C)c1	89*	1	83*	-5	46*	63*	92*
COc1cc(/C=C2\SC(=O)N(c3ccc(Cl)cc3)C2=O)cc([N+](=O)[O-])c1O	x	-8	19	-6	12	8	x
CN(C(=O)c1cccnc1)c1nnc(-c2cccnc2)s1	42*	-6	0	-4	-4	2	3
COc1ccc(N2CCN(S(=O)(=O)CCNC(=O)COc3ccc(Cl)cc3)CC2)cc1	3	1	-2	-1	6	3	x
CC1CCCC(NC(=O)CN2C(=O)NC(Cc3c[nH]c4ccccc34)C2=O)C1C (configuration not stated)	2	7	4	2	12	9	x
N#CC1=C(N)Oc2n[nH]c(-c3cccs3)c2C1c1ccncc1 (configuration not stated)	4	-9	3	1	13	4	x
Cc1ccc(-c2csc(NS(=O)(=O)c3cccc(F)c3)n2)o1	47*	9	37*	-3	9	5	72*
O=C(CN1C(=O)NC2(CCc3ccccc32)C1=O)c1cccs1 (configuration not stated)	1	-5	10	5	4	6	x
CCN1C(=O)C2C(c3ccccc3F)NC(Cc3ccc(O)cc3)(C(=O)OC)C2C1=O (configuration not stated)	48*	-2	7	-4	7	7	2
O=[N+]([O-])c1cc(C(F)(F)F)cc([N+](=O)[O-])c1NCCNC(=S)Nc1cccc(F)c1	5	-11	4	5	5	14	x
O=C(O)C(Cc1ccccc1[N+](=O)[O-])N1C(=O)c2ccccc2C1=O (configuration not stated)	x	4	6	-6	9	5	x
O=C(O)CCCN1C(=O)/C(=C\c2ccccc2OCc2ccccc2)SC1=S	29*	-9	15	-4	10	11	x
O=S(=O)(Nc1ccc(O)c(Sc2nc3ccccc3s2)c1)c1ccc(F)cc1	52*	2	-3	-18	-8	14	40*
COc1ccc(-c2nc(-c3ccccc3)[nH]c(=O)c2C#N)cc1	52*	4	4	-10	-6	-6	0
SMILES	pPAFAH FP inh	PKA-R1A activ	PAFAH2 inh	PKA-R2B act	PAFAH1B3 FP inh	PAFAH1B2 inh	pPAFAH confirm
CC(C)(c1ccccc1)c1ccc(OCCCN2CCNCC2)cc1	39*	7	-9	0	-4	4	25*
COc1ccc(C(=O)NCCc2ccccc2F)cc1OC1CCN(C(C)=O)CC1	-4	-4	19	-14	6	0	x
O=C(Nc1cccc(S(=O)(=O)NC2=NCCCCC2)c1)c1ccc(Cl)cc1	x	-5	8	5	5	6	x
CCOc1ccc(NS(=O)(=O)c2ccc(C(=O)N(C)CC(=O)Nc3cccc(OC)c3)cc2)cc1	x	0	-1	0	8	5	x
Cc1ccc(NC(=O)CNC(=O)c2ccco2)cc1	5	0	0	1	-4	-5	x
C[C@H]1COC2=C1C(=O)C(=O)c1c2ccc2c1CCCC2(C)C	80*	-4	41*	3	28*	18	74*
CNc1ccc2c3c(cccc13)C(=O)N(C)C2=O	54*	3	71*	-1	68*	58*	39*
O=P(c1ccccc1)(c1ccccc1)c1ccccc1C(Br)Br	x	-4	x	-5	x	x	x
CCOC(=O)C(C)/C(C)=N/NC(=O)c1cc2ccccc2cc1O (configuration not stated)	46*	3	4	0	4	2	4
Cc1ccc(/C(N)=N/OC(=O)c2ccc3ccccc3c2)cc1	2	-3	0	10	11	3	x
COc1ccc(-c2csc(NC(=O)c3nc(-c4ccccc4)oc3C)n2)cc1	4	-11	-1	14	-2	-2	x
O=C(NCc1ccccc1)c1ccc2nc(-c3ccco3)c(-c3ccco3)nc2c1	71*	3	29	4	12	15	58*
CC(OC(=O)C1CCN(c2ccc(C(F)(F)F)cn2)CC1)C(=O)Nc1cccc([N+](=O)[O-])c1 (configuration not stated)	2	7	1	-17	3	3	x
O=C(O)CN1C(=O)/C(=C\c2cc(Br)ccc2OCc2ccc(F)cc2)SC1=S	51*	-3	50*	-12	16	13	63*
CC(Sc1nncn1C)C(=O)Nc1ccc2ccccc2c1 (configuration not stated)	x	-2	8	-3	-3	-3	x
COc1ccccc1NC(=O)CSc1sc2c(O)cc(=O)[nH]c2c1C#N	39*	-3	17	9	14	11	12
CCc1ccc(CNC(=O)Cc2ccc(NC(=O)C3=C(C)OCCS3)cc2)cc1	36*	-7	10	-6	1	3	20
Cc1nc(-c2ccccc2)sc1C(=O)Nc1ccc(S(N)(=O)=O)cc1	46*	-2	4	-6	1	4	-7
Cc1ccc(S(=O)(=O)N2CCN(C(=O)COC(=O)CSc3ccc(C)c(C)c3)CC2)c(C)c1	x	-8	13	1	10	2	x

Screening data (PubChem)
